A number with no mark means an inactive call. Activity calls are given as the source filed them. Rule as the data show it, unless noted: active = inhibition above about 30%; inactive = the rest.
Each compound was assayed against Nuclear receptor coactivator 3 (Homo sapiens) (UniProt Q9Y6Q9) (assay: NCOA3 GAL4-fusion reporter inhibition – cell-based, luminescence, quadruplicate, confirmation (AID 588792;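 active = mean inhibition over 43.08%, the solvent-only control mean plus 3 SD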;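 also: 0% = DMSO treated cells and 100% = gossypol at 36 µM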)). Conditions: HEK293 GAL4-SRC3 luciferase reporter, at 3.6 µM, stronger effect = higher value.
Chain of Nuclear receptor coactivator 3 (Homo sapiens) (Q9Y6Q9 whole entry, looked up, the tested form may be a part): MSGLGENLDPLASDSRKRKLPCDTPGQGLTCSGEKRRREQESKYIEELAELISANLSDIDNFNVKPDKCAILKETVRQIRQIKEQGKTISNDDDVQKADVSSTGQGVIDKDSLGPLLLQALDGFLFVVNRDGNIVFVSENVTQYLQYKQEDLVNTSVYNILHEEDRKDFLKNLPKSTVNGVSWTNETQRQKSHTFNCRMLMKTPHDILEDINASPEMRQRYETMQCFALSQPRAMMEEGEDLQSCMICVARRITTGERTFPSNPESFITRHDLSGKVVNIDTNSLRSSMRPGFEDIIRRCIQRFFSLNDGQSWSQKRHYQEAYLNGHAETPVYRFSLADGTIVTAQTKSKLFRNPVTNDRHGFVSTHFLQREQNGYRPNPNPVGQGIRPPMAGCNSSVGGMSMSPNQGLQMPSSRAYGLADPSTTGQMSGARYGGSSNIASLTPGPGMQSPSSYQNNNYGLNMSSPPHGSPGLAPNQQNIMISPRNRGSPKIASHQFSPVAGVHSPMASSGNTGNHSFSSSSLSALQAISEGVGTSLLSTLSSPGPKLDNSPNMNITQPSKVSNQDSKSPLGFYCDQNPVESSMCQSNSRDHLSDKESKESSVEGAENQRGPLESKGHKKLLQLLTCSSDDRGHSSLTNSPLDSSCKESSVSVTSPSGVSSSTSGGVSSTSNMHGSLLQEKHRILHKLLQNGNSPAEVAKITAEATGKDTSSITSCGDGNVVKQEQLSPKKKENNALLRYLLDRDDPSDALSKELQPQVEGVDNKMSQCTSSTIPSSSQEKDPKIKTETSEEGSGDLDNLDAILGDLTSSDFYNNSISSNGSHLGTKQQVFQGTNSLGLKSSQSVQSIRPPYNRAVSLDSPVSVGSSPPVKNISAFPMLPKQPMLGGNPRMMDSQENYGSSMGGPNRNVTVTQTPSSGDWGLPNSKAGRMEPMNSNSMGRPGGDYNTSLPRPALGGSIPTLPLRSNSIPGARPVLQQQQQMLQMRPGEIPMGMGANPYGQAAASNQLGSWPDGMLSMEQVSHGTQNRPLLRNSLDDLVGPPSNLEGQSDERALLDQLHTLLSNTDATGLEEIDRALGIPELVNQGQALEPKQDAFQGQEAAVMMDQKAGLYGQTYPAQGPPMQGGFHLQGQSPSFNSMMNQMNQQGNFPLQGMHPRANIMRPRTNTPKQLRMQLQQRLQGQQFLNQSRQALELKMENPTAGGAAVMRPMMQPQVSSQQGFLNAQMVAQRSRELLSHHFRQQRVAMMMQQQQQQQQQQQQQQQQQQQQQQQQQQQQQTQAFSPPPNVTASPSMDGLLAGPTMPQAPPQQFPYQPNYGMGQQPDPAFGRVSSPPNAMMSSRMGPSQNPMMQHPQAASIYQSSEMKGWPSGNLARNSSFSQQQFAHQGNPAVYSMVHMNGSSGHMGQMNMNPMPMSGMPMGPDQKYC

Row | SMILES | inhibition
1 | COC(=O)c1ccc2c(=O)n(CCCCCC(=O)O)c(=S)[nH]c2c1 | 16.4%
2 | CC(C)(C)C(=O)Nc1ccc(C(=O)N/N=C/c2ccccc2OC(=O)c2ccc(Cl)cc2)cc1 | 27.4%
3 | Cc1cc2nccc(-c3ccncc3)n2n1 | 38.2%
4 | Cc1ccc(C(=O)NNC(=O)CCCN2C(=O)/C(=C/c3ccccc3Cl)SC2=S)cc1 | 20.4%
5 | Cc1cc(C)cc(OCC(=O)NCC2CCCO2)c1 (stereo not given) | 18.4%
6 | O=C(Nc1ccccc1)NN(C(=O)CCl)c1ccccc1 | -0.31%
7 | C=C(C(=O)c1ccccc1)C(C)C(=C)C(=O)c1ccccc1 | 44.4% (active)
8 | COc1ccc(C(=O)C(CCC(CNC(C)(C)C)C(=O)c2ccc(OC)cc2)CNC(C)(C)C)cc1 (stereo not given) | -9.42%
9 | Cc1nn(C)cc1C(C)NC(=O)c1cc(COc2cccc3cnccc23)on1 (stereo not given) | 18.6%
10 | Cc1cccc(CN2CCN(C(=O)CCl)CC2)c1 | 31.7%
11 | Cc1ccc(C2=NN(C(=O)CCl)C(c3ccco3)C2)o1 (stereo not given) | 38.2%
12 | CCc1ccc(-c2nc(CS(=O)CC(=O)NCc3ccco3)c(C)o2)cc1 (stereo not given) | 10.8%
13 | O=C(c1ccc(F)cc1)C(CN1CCOCC1)c1ccccc1 (stereo not given) | 44.1% (active)
14 | Nc1ccc(-c2nc3ccc(C(=O)O)cc3s2)cc1 | -24%
15 | COc1cc(/C=C/C(=O)c2ccc3c(c2)OCCO3)cc(Br)c1OCC(=O)N(C)C | 76.6% (active)
16 | Cc1cccc(C)c1NS(=O)(=O)c1ccc(-c2cnc(C3CC3)o2)cc1 | 43.2% (active)
17 | Cc1ccc(C2=NN(C(=O)CCl)C(c3cccs3)C2)o1 (stereo not given) | 36.8%
18 | Cn1c(/C=C/c2ccc(Br)cc2)c([N+](=O)[O-])c(=O)n(C)c1=O | 45.2% (active)
19 | Cc1noc(C)c1COC(=O)c1cccc(S(=O)(=O)N2CCCCCC2)c1 | 8.78%
20 | O=c1cc(CCl)nc(Cc2c(Cl)cccc2Cl)[nH]1 | 21.2%

Row | SMILES | inhibition
21 | CC(C)C(=O)NC(c1ccco1)c1ccc2cccnc2c1O (stereo not given) | 32.7%
22 | Cc1nc([N+](=O)[O-])c(Sc2nc3ccccc3[nH]2)n1Cc1ccccc1 | 16.1%
23 | CCOc1ccc(C(=O)C(CCC(CN(C)C)C(=O)c2ccc(OCC)cc2)CN(C)C)cc1 (stereo not given) | -1.23%
24 | O=C(NCCCn1ccnc1)c1ccc(N2CCCCCC2)c([N+](=O)[O-])c1 | 50.3% (active)
25 | CC1CCN(c2ccc(-c3cccs3)nn2)CC1 | 22.9%
26 | COCCN(C(=O)CCl)C(C(=O)NC1CCCCC1)c1ccccc1C (stereo not given) | 52.3% (active)
27 | O=C(O)CCn1c(O)c(C=C2N=c3ccccc3=N2)sc1=S | 12.5%
28 | CCCCn1c(CCl)nc2cc(S(=O)(=O)N3CCOCC3)ccc21 | 71.6% (active)
29 | Cc1ccc(-n2c(-c3ccc(Cl)cc3)c[n+]3c2CCC3)cc1 | 16.1%
30 | CCOc1ccc(CC(=O)Nc2ccc(NC(=O)c3ccco3)cc2)cc1OCC | 64% (active)
31 | COc1ccc(COC(=O)C2=C(C)NC(=O)NC2c2ccc(F)cc2)cc1 (stereo not given) | 34.1%
32 | O=C(O)CCCCCN1C(=O)CSC1=S | -1.77%
33 | CCN(CC)S(=O)(=O)c1cccc(C(=O)N/N=C(\C)c2ccc(O)cc2O)c1 | 66.7% (active)
34 | O=C1Cc2c([nH]c3ccc([N+](=O)[O-])cc23)-c2ccccc2N1 | 91.9% (active)
35 | COc1ccc2nc(C)cc(Sc3nc4ccccc4s3)c2c1 | 28.2%
36 | Cc1cc(Sc2nnc(N)s2)c2ccccc2n1 | -6.91%
37 | CCCCN(CC)Cc1ccc(CNC(=S)Nc2ccc(C)cc2Cl)o1 | 14.2%
38 | CCOc1cc(/C=C/C(=O)c2ccc(C)cc2)ccc1OCC(=O)N(C)C | 24.8%
39 | Cc1ccc2nc(NC(=O)CSCC(=O)OCC(=O)c3ccc(Br)cc3)sc2c1 | 36.5%
40 | CCCCCCCN(c1ccccc1)[C@@H]1C[C@H]2CCCC(=O)N3CC[C@@H](C1)[C@@H]23 | 6.93%

Each compound was assayed on transactivating tegument protein VP16 (Human herpesvirus 1), Gal4-VP16 luciferase reporter (assay: repression of VP16-driven luciferase reporter – cell-based, luminescence, high throughput, counter-screen for SRC3 inhibitor project (AID 588794)). Conditions: mammalian cells, at 3.6 µM, stronger effect = higher value.

Row | SMILES | inhibition
41 | COC(=O)c1ccc2c(=O)n(CCCCCC(=O)O)c(=S)[nH]c2c1 | 15.1%
42 | CC(C)(C)C(=O)Nc1ccc(C(=O)N/N=C/c2ccccc2OC(=O)c2ccc(Cl)cc2)cc1 | 7.22%
43 | Cc1cc2nccc(-c3ccncc3)n2n1 | 22.4%
44 | Cc1ccc(C(=O)NNC(=O)CCCN2C(=O)/C(=C/c3ccccc3Cl)SC2=S)cc1 | 21.8%
45 | Cc1cc(C)cc(OCC(=O)NCC2CCCO2)c1 (stereo not given) | -9.18%
46 | O=C(Nc1ccccc1)NN(C(=O)CCl)c1ccccc1 | 13.4%
47 | C=C(C(=O)c1ccccc1)C(C)C(=C)C(=O)c1ccccc1 | 33.4% (active)
48 | COc1ccc(C(=O)C(CCC(CNC(C)(C)C)C(=O)c2ccc(OC)cc2)CNC(C)(C)C)cc1 (stereo not given) | 4.54%
49 | Cc1nn(C)cc1C(C)NC(=O)c1cc(COc2cccc3cnccc23)on1 (stereo not given) | 24.9%
50 | Cc1cccc(CN2CCN(C(=O)CCl)CC2)c1 | 18.2%
51 | Cc1ccc(C2=NN(C(=O)CCl)C(c3ccco3)C2)o1 (stereo not given) | 7.74%
52 | CCc1ccc(-c2nc(CS(=O)CC(=O)NCc3ccco3)c(C)o2)cc1 (stereo not given) | -12.6%
53 | O=C(c1ccc(F)cc1)C(CN1CCOCC1)c1ccccc1 (stereo not given) | 55.9% (active)
54 | Nc1ccc(-c2nc3ccc(C(=O)O)cc3s2)cc1 | -26.4%
55 | COc1cc(/C=C/C(=O)c2ccc3c(c2)OCCO3)cc(Br)c1OCC(=O)N(C)C | 62.6% (active)
56 | Cc1cccc(C)c1NS(=O)(=O)c1ccc(-c2cnc(C3CC3)o2)cc1 | 15.3%
57 | Cc1ccc(C2=NN(C(=O)CCl)C(c3cccs3)C2)o1 (stereo not given) | 13.5%
58 | Cn1c(/C=C/c2ccc(Br)cc2)c([N+](=O)[O-])c(=O)n(C)c1=O | 47.8% (active)
59 | Cc1noc(C)c1COC(=O)c1cccc(S(=O)(=O)N2CCCCCC2)c1 | 20.2%
60 | O=c1cc(CCl)nc(Cc2c(Cl)cccc2Cl)[nH]1 | -8.27%

Row | SMILES | inhibition
61 | CC(C)C(=O)NC(c1ccco1)c1ccc2cccnc2c1O (stereo not given) | 20.6%
62 | Cc1nc([N+](=O)[O-])c(Sc2nc3ccccc3[nH]2)n1Cc1ccccc1 | 6.02%
63 | CCOc1ccc(C(=O)C(CCC(CN(C)C)C(=O)c2ccc(OCC)cc2)CN(C)C)cc1 (stereo not given) | 34.5% (active)
64 | O=C(NCCCn1ccnc1)c1ccc(N2CCCCCC2)c([N+](=O)[O-])c1 | -23.6%
65 | CC1CCN(c2ccc(-c3cccs3)nn2)CC1 | 9.04%
66 | COCCN(C(=O)CCl)C(C(=O)NC1CCCCC1)c1ccccc1C (stereo not given) | 38.7% (active)
67 | O=C(O)CCn1c(O)c(C=C2N=c3ccccc3=N2)sc1=S | 13.2%
68 | CCCCn1c(CCl)nc2cc(S(=O)(=O)N3CCOCC3)ccc21 | 34.6% (active)
69 | Cc1ccc(-n2c(-c3ccc(Cl)cc3)c[n+]3c2CCC3)cc1 | 21.9%
70 | CCOc1ccc(CC(=O)Nc2ccc(NC(=O)c3ccco3)cc2)cc1OCC | -14.3%
71 | COc1ccc(COC(=O)C2=C(C)NC(=O)NC2c2ccc(F)cc2)cc1 (stereo not given) | 28.1%
72 | O=C(O)CCCCCN1C(=O)CSC1=S | 2.06%
73 | CCN(CC)S(=O)(=O)c1cccc(C(=O)N/N=C(\C)c2ccc(O)cc2O)c1 | 43.7% (active)
74 | O=C1Cc2c([nH]c3ccc([N+](=O)[O-])cc23)-c2ccccc2N1 | 88.9% (active)
75 | COc1ccc2nc(C)cc(Sc3nc4ccccc4s3)c2c1 | 18.1%
76 | Cc1cc(Sc2nnc(N)s2)c2ccccc2n1 | 22.2%
77 | CCCCN(CC)Cc1ccc(CNC(=S)Nc2ccc(C)cc2Cl)o1 | -5.53%
78 | CCOc1cc(/C=C/C(=O)c2ccc(C)cc2)ccc1OCC(=O)N(C)C | 25.1%
79 | Cc1ccc2nc(NC(=O)CSCC(=O)OCC(=O)c3ccc(Br)cc3)sc2c1 | 40.5% (active)
80 | CCCCCCCN(c1ccccc1)[C@@H]1C[C@H]2CCCC(=O)N3CC[C@@H](C1)[C@@H]23 | 30.5% (active)
